# Source: PubChem BioAssay AID624354 (Sanford-Burnham Center for Chemical Genomics, 2012)
# “And” between values parts separate entries of the source, which are not always exact repeats. Identical values can stand only once. Out of some 360,000 compounds screened, about 3,800 (1.1%) were called active.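 How the source made its calls: active means compounds causing at least 50% loss of cell viability in the single-dose screen, relative to plate controls; inactive means the rest.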 The entries come from a sample that favours actives as a whole.
# Assay: TRAIL-exposed caspase-8 expressing cell killing – NB7+C8 cells, ATPlite luminescence, TRAIL sensitizer project, primary screen (AID 624354)
# Details: at 10 µM, active compounds read high
row,SMILES,"inhibition (viability loss, TRAIL sensitization)"
1,Cc1cc2ccccn2c1C(C[N+](=O)[O-])c1c(F)cccc1Cl (stereo not given),-0.261% (inactive)
2,COC1C(O)C(C)OC(OC2CCC3(C=O)C(CCC4C3CCC3(C)C(C5=CC(=O)OC5)CCC43O)C2)C1O (stereo not given),74.4% (active)
3,CCOC(=O)[C@]12Cc3ccccc3[C@H]1N(C1CCCCC1)C(=O)c1cc(OC)ccc12,79.1% (active)
4,C=C(C)C1(CCCC)C(=O)NC(=S)NC1=O,6.23% (inactive)
5,O=C(O)C1CSC(c2cccnc2)N1 (stereo not given),-7.34% (inactive)
6,COc1ccccc1CN1CCN(C(=O)Cc2ccccc2)CC1,-10.1% (inactive)
7,C=Cn1ccnc1P(=S)(c1cc(N(CC)CC)ns1)c1nccn1C=C,-19.8% (inactive)
8,CNC(=O)O/N=C(\N)Cc1csc2ccccc12,-3.67% (inactive)
9,O=Cc1cn(Cc2ccc(F)cc2Cl)c2ccccc12,17.7% (inactive)
10,CCN1CCN(Cc2cc(OC)c3c(c2)OCO3)CC1,3.55% (inactive)
11,COc1cccc(-c2nc3ccc(N4CCN(C)CC4)cc3[nH]2)c1,86.3% (active)
12,C[C@]12CC[C@H](O)C[C@H]1CC[C@@H]1C2CC[C@]2(C)[C@@H](C3=CC(=O)OC3)[C@@H](O)C[C@]12O (stereo not given in full),48.7% (inactive)
13,Cc1ncoc1C(=O)NCC1=C(c2cccc3ccccc23)C[C@@H]2CC[C@H]1N2Cc1ccco1,14.8% (inactive)
14,CC(=O)OC1C2(CC3N4C(=O)C5(CO)SSC4(CC31O)C(=O)N5C)OC(C)C(C)(C)C2=O (stereo not given),84.2% (active)
15,CC(C)Nc1nc(Cl)nc(NC(C)C)n1,-4.77% (inactive)
16,CC1CNCCN1c1ccc(Cl)cc1 (stereo not given),-10.4% (inactive)
17,CCCCCCCCCCCCn1ccc(=N)cc1,62.5% (active)
18,CCOC(=O)[C@]12Cc3cc(OC)ccc3[C@H]1N(C(C)C)C(=O)c1ccccc12,39.4% (inactive)

row,SMILES,"inhibition (viability loss, TRAIL sensitization)"
1,C/C(=N/O)c1ccc2ccc3ccccc3c2c1,0.44% (inactive)
2,O=c1[nH]c(CN2CC=C(c3ccccc3)CC2)nc2scc(-c3cccs3)c12,-10.4% (inactive)
3,CCC1(CC(C)c2ccccc2)C(=O)NC(=O)NC1=O (stereo not given),-15.1% (inactive)
4,CCOc1ccc(-c2cc(C)[n+](CCN(CC)CC)c(-c3ccc(OCC)cc3)c2)cc1,64.8% (active)
5,COc1ccccc1N1CCN(C(CNC(=O)Oc2ccccc2)c2cccnc2)CC1 (stereo not given),-5.13% (inactive)
6,CCC/C(=N\O)c1c[nH]c2ccccc12,-8.01% (inactive)
7,Nc1ccc(Cc2ccc(N)c(Cl)c2)cc1Cl,2.29% (inactive)
8,CNC(=O)O/N=C(\N)Cc1csc2ccc(Cl)cc12,70.7% (active)
9,Cc1ccc(Cn2c(C)c3cnn(CC(=O)N4CCC5(CC4)OCCO5)c(=O)c3c2C)cc1,2.81% (inactive)
10,CCC(=O)CC(c1ccc([N+](=O)[O-])cc1)c1c(O)c2ccccc2oc1=O (stereo not given),4.29% (inactive)
11,CN(C)C(=O)Oc1cc(OC(=O)N(C)C)cc(C(O)CNC(C)(C)C)c1 (stereo not given),-5.27% (inactive) and 5.89% (inactive)
12,CCC(=O)c1ccc(OCC(=O)N2CCN(CC(=O)Nc3ccc(C)cc3)CC2)cc1,1.16% (inactive)
13,OC(Cn1c2ccccc2c2ccccc21)C[n+]1ccccc1 (stereo not given),-9.29% (inactive)
14,CN1C2C=C(N(C(=O)c3ccc(Cl)cc3)c3ccccc3)CC1CC2 (stereo not given),-8.37% (inactive)
15,C=CCN1C(=O)NC(=O)/C(=C/c2ccc(OCC(=O)Nc3ccc(C)cc3)cc2)C1=O,6.1% (inactive)
16,COc1ccc(-n2c(O)c(C(C)=Nc3ccc4c(c3)CCC4)c(=O)[nH]c2=O)cc1,7.82% (inactive)
17,CN1CCc2cc3c(cc2[C@H]1[C@@H]1OC(=O)c2c1ccc1c2OCO1)OCO3,-20.1% (inactive)
